Experimental data reported in PubChem BioAssay (NCI).
This is part of a sample that, as a whole, favours compounds with a hit. Of some 83,000 tested, about 20% had one in any assay.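 Treatment: one concentration, 48 hours, 96-well format. Scoring: percent growth, with anything below 10 considered active.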 A number with no mark means an inactive call. Calls of active or inactive are those of the source.

system: HT29 colon; test: NCI-60 one-dose screen, 48 h (100 = growth as untreated, 0 = no growth, -100 = all killed); settings: 10 µM unless noted

| Compound | growth |
| --- | --- |
| CN1CCN(c2ccc(-c3ccc4ncc(C#N)c(Nc5ccc(F)c(Cl)c5)c4c3)cc2)CC1 | 18.2% |
| CNc1ccc(Nc2cccc(C)c2)c2c1C(=O)c1ccccc1C2=O | 96.6% |
| O=C(Nc1ccc(Cl)cc1F)c1ccccc1O | 96.4% |
| O=C1CCC(C(=O)NCCNCCNC(=O)C2CCC(=O)N2)N1 (stereo unspecified) | 89.8% |
| CC/C=C\C[C@@H](O)C/C=C1/C(=O)C=C[C@H]1C/C=C\CCCC(=O)OC | -58.5% (active) |
| Cc1ccc(C(=O)NN2C(=O)CSC2c2cccc([N+](=O)[O-])c2)cn1 (stereo unspecified) | 104% |
| CNCCCNc1nc2ccccc2c2c(=O)c3cc(OC)ccc3sc12 | 4.95% (active) |
| COc1ccc(-c2[nH]c3ccc(OC)cc3c2/C=C(\C#N)S(=O)(=O)c2ccccc2)cc1 | 13.2% |
| N[C@@H](Cc1ccccc1)[C@@H](O)C(=O)NCc1ccc(F)cc1 | 110% |
| COc1cc(CCC[P+](c2ccccc2)(c2ccccc2)c2ccccc2)c(OC)c(OC)c1OC | 112% |
| O=C(Nc1ccc(OS(=O)(=O)c2ccc(F)cc2)cc1)c1ccc(Cl)cc1 | 80.1% |
| CC(=O)OC[C@H]1OC(Sc2sc(C(=O)c3ccc(Br)cc3)c(N)c2-c2nc3ccccc3s2)[C@H](OC(C)=O)[C@@H](OC(C)=O)[C@H]1OC(C)=O (stereo partly specified) | 106% |
| CCOc1c(B(O)O)cccc1-c1nc2ccc3[nH]ncc3c2c2c1CCCC2 | 78.7% |
| Cc1ccc(-c2nc3c(c(-c4ccccc4)nn3-c3ccccc3)c(-c3ccc(O)cc3)c2C#N)cc1 | 107% |
| C/C(=C\C(=O)c1ccc(Cl)cc1)c1ccc(Cl)cc1 | 109% |
| CCC12CCC[N+]3([O-])CCC4(C(=Nc5ccccc54)C(O)(C(=O)OC)C1)C23 (stereo unspecified) | 98.3% |
| CCN1C(=O)N(CC)C2Nn3c(s/c(=C4\C(=O)N(CCC(C)C)c5ccccc54)c3=O)=NC21 (stereo unspecified) | 112% |
| S=c1nc(-c2ccccc2)oc(=NC2CCCCC2)n1C1CCCCC1 | 49.5% |
| NC[C@@H]1O[C@H](O[C@@H]2[C@@H](CO)OC(O[C@@H]3[C@@H](O)[C@H](N)C[C@H](N)[C@H]3OC3O[C@H](CN)[C@@H](O)[C@H](O)[C@H]3N)[C@@H]2O)[C@H](N)[C@@H](O)[C@@H]1O (stereo partly specified) | 109% |

| Compound | growth |
| --- | --- |
| Cc1cc(=O)oc2cc(OC(=O)N3CCN(C)CC3)ccc12 | 114% |
| C=CCc1cc(C)ccc1NC(C(=O)NCC(=O)OC)c1ccccc1 (stereo unspecified) | 98.4% |
| COc1ccc(OC)c(/C=C/C(=O)N/N=C/c2ccccc2)c1 | 20.7% |
| COc1ccc(/C=N/Nc2cc(=O)[nH]c3ccc(Cl)cc23)cc1 | 3.92% (active) |
| CCOC(=O)c1[nH]c(C)c(C(=O)OCc2ccccc2C#N)c1C | 35.1% |
| COc1cc(Nc2nc(NCCN)nc3cc[nH]c(=O)c23)cc(OC)c1 | 73.6% |
| COc1cc(/C=C/c2c(C(C)=O)c(C)nc3ccccc23)cc(OC)c1OC | 17.6% |
| Cc1nc2ccccc2c(/C=C/c2ccc(Cl)cc2)c1C(=O)/C=C/c1ccc(C(F)(F)F)cc1 | 3.52% (active) |
| O=C(N/N=C/[C@H](O)[C@H](O)[C@H](O)CO)c1ccc(NC(=O)c2cccnc2)cc1 | 104% |
| COc1cccc(-c2nc(-c3ccc(NC(=O)c4ccccc4)cc3)[nH]c2-c2ccnc(Br)c2)c1 | 10.2% |
| CCCCn1c(=O)c(-c2cc(-c3ccc(Cl)cc3)nc(-c3ccc(Cl)cc3)c2)cc2cc(Cl)ccc21 | 101% |
| O=S(=O)(NCCCNc1cc(-c2c(-c3cccc(O)c3)nc3sccn23)ccn1)c1cccc2ccccc12 | 36.1% |
| COc1cccc2c(=O)c3c(sc12)c(N1CCNCC1)nc1ccccc13 | 0.0883% (active) |
| COc1cc(-c2nc3sccn3c2-c2ccnc(NCCCNS(=O)(=O)c3ccc(F)cc3)n2)ccc1F | 61% |
| CCCCC[C@H](O)C/C=C1/C(=O)C=C[C@@H]1C/C=C\CCCC(=O)O | 59.8% |
| CCCCCCN1C(=O)/C(=c2\sc3n(c2=O)C2C(NN=3)N(CC)C(=O)N2CC)c2ccccc21 (stereo unspecified) | -24.7% (active) |
| COc1cccc2c(=O)c3c(sc12)c(NCCCN)nc1ccccc13 | -29.3% (active) |
| COc1ccc2c(c1)c(-c1nn3cc(-c4cccs4)nc3s1)cn2C | 52.1% |
| CCOC(=O)Nc1ccc(-c2nc(-c3cccc(OC)c3)c(-c3ccnc(Br)c3)[nH]2)cc1 | 25.7% |

system: SNB-75 CNS; test: as above; settings: 10 µM unless noted

| Compound | growth |
| --- | --- |
| CN1CCN(c2ccc(-c3ccc4ncc(C#N)c(Nc5ccc(F)c(Cl)c5)c4c3)cc2)CC1 | 75.5% |
| CNc1ccc(Nc2cccc(C)c2)c2c1C(=O)c1ccccc1C2=O | 96.3% |
| O=C(Nc1ccc(Cl)cc1F)c1ccccc1O | 36.4% |
| O=C1CCC(C(=O)NCCNCCNC(=O)C2CCC(=O)N2)N1 (stereo unspecified) | 101% |
| CC/C=C\C[C@@H](O)C/C=C1/C(=O)C=C[C@H]1C/C=C\CCCC(=O)OC | 90.8% |
| Cc1ccc(C(=O)NN2C(=O)CSC2c2cccc([N+](=O)[O-])c2)cn1 (stereo unspecified) | 84.6% |
| CNCCCNc1nc2ccccc2c2c(=O)c3cc(OC)ccc3sc12 | 72.6% |
| COc1ccc(-c2[nH]c3ccc(OC)cc3c2/C=C(\C#N)S(=O)(=O)c2ccccc2)cc1 | 8.92% (active) |
| N[C@@H](Cc1ccccc1)[C@@H](O)C(=O)NCc1ccc(F)cc1 | 90.1% |
| COc1cc(CCC[P+](c2ccccc2)(c2ccccc2)c2ccccc2)c(OC)c(OC)c1OC | 29.7% |
| O=C(Nc1ccc(OS(=O)(=O)c2ccc(F)cc2)cc1)c1ccc(Cl)cc1 | 114% |
| CC(=O)OC[C@H]1OC(Sc2sc(C(=O)c3ccc(Br)cc3)c(N)c2-c2nc3ccccc3s2)[C@H](OC(C)=O)[C@@H](OC(C)=O)[C@H]1OC(C)=O (stereo partly specified) | 74.5% |
| CCOc1c(B(O)O)cccc1-c1nc2ccc3[nH]ncc3c2c2c1CCCC2 | -38.5% (active) |
| Cc1ccc(-c2nc3c(c(-c4ccccc4)nn3-c3ccccc3)c(-c3ccc(O)cc3)c2C#N)cc1 | 40.5% |
| C/C(=C\C(=O)c1ccc(Cl)cc1)c1ccc(Cl)cc1 | 92.8% |
| CCC12CCC[N+]3([O-])CCC4(C(=Nc5ccccc54)C(O)(C(=O)OC)C1)C23 (stereo unspecified) | 92.7% |
| CCN1C(=O)N(CC)C2Nn3c(s/c(=C4\C(=O)N(CCC(C)C)c5ccccc54)c3=O)=NC21 (stereo unspecified) | 59.2% |
| S=c1nc(-c2ccccc2)oc(=NC2CCCCC2)n1C1CCCCC1 | 68.2% |
| NC[C@@H]1O[C@H](O[C@@H]2[C@@H](CO)OC(O[C@@H]3[C@@H](O)[C@H](N)C[C@H](N)[C@H]3OC3O[C@H](CN)[C@@H](O)[C@H](O)[C@H]3N)[C@@H]2O)[C@H](N)[C@@H](O)[C@@H]1O (stereo partly specified) | 106% |

| Compound | growth |
| --- | --- |
| Cc1cc(=O)oc2cc(OC(=O)N3CCN(C)CC3)ccc12 | 73.1% |
| C=CCc1cc(C)ccc1NC(C(=O)NCC(=O)OC)c1ccccc1 (stereo unspecified) | 88.9% |
| COc1ccc(OC)c(/C=C/C(=O)N/N=C/c2ccccc2)c1 | 41.1% |
| COc1ccc(/C=N/Nc2cc(=O)[nH]c3ccc(Cl)cc23)cc1 | 99% |
| CCOC(=O)c1[nH]c(C)c(C(=O)OCc2ccccc2C#N)c1C | 0.16% (active) |
| COc1cc(Nc2nc(NCCN)nc3cc[nH]c(=O)c23)cc(OC)c1 | 90.3% |
| COc1cc(/C=C/c2c(C(C)=O)c(C)nc3ccccc23)cc(OC)c1OC | -34.5% (active) |
| Cc1nc2ccccc2c(/C=C/c2ccc(Cl)cc2)c1C(=O)/C=C/c1ccc(C(F)(F)F)cc1 | -79.6% (active) |
| O=C(N/N=C/[C@H](O)[C@H](O)[C@H](O)CO)c1ccc(NC(=O)c2cccnc2)cc1 | 97.4% |
| COc1cccc(-c2nc(-c3ccc(NC(=O)c4ccccc4)cc3)[nH]c2-c2ccnc(Br)c2)c1 | 10.7% |
| CCCCn1c(=O)c(-c2cc(-c3ccc(Cl)cc3)nc(-c3ccc(Cl)cc3)c2)cc2cc(Cl)ccc21 | 95.4% |
| O=S(=O)(NCCCNc1cc(-c2c(-c3cccc(O)c3)nc3sccn23)ccn1)c1cccc2ccccc12 | 4.78% (active) |
| COc1cccc2c(=O)c3c(sc12)c(N1CCNCC1)nc1ccccc13 | 79.2% |
| COc1cc(-c2nc3sccn3c2-c2ccnc(NCCCNS(=O)(=O)c3ccc(F)cc3)n2)ccc1F | 59.9% |
| CCCCC[C@H](O)C/C=C1/C(=O)C=C[C@@H]1C/C=C\CCCC(=O)O | 79.1% |
| CCCCCCN1C(=O)/C(=c2\sc3n(c2=O)C2C(NN=3)N(CC)C(=O)N2CC)c2ccccc21 (stereo unspecified) | -38.4% (active) |
| COc1cccc2c(=O)c3c(sc12)c(NCCCN)nc1ccccc13 | 58.2% |
| COc1ccc2c(c1)c(-c1nn3cc(-c4cccs4)nc3s1)cn2C | 50.3% |
| CCOC(=O)Nc1ccc(-c2nc(-c3cccc(OC)c3)c(-c3ccnc(Br)c3)[nH]2)cc1 | 32.6% |
